Screens deposited in PubChem BioAssay by National Center for Advancing Translational Sciences (NCATS).
KDM5B inh: Primary screen for KDM5B Histone Demethylases FDH-coupled qHTS; Lysine-specific demethylase 5B (Homo sapiens), Q9UGL1; actives 2.6% (n = 220,000); KDM5B demethylase, FDH-coupled NADH fluorescence (FDH is formaldehyde dehydrogenase); Potency, µM (top dose mostly 57.7 µM), hits mostly inhibitors; active = well fitted inhibition curve with a large enough effect; inconclusive = small, poorly fitted or top-dose-only effect; inactive = no such curve, though single readings can be large or run the other way; note: potency is the fitted concentration of half-maximal effect; 0% is about no effect; nearly all actives have a fitted effect of over 70% in size
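Inhibition is measured as reduced NADH fluorescence generation from FDH coupling to formaldehyde release. Truncated KDM5BΔAP at 200 nM final acts on H3K4me3 peptide (12.5 µM in substrate mix) in pH 7.5 HEPES buffer with Tween-20, 30 min, room temperature.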
IP6K1 inhibitor: Primary qHTS assay for small molecule inhibitors of Inositol hexaphosphate kinase 1 (IP6K1); Inositol hexakisphosphate kinase 1 (Homo sapiens), Q92551; IP6K1 kinase, ADP-Glo luminescence, 2 h; stronger effect = lower value; activity change, % (series mostly up to about 58 µM); actives 0.81% (n = 140,000); AID 1645851, 2021; in the data active = activity change below about -25%; note: % is set by controls: 0 for no effect and ±100 for the full control effect
Target sequence (Q92551 whole entry, looked up): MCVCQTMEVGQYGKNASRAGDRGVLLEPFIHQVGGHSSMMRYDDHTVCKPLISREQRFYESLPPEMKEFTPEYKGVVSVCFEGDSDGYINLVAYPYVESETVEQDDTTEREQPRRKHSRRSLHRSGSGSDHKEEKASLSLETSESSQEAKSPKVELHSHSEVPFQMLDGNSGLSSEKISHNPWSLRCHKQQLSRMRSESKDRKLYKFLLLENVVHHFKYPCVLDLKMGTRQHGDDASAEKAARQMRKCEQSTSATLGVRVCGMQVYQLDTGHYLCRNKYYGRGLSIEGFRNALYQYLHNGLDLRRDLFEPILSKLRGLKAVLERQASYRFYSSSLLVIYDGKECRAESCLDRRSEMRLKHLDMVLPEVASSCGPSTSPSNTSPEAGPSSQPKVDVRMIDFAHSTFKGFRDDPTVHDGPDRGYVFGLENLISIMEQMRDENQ
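ADP-Glo luminescence measures ADP made by human IP6K1 during a 2 h RT reaction with ATP/IP6 (mix at 1.3 mM/130 uM); top library doses 57.5 and 19.1 uM final.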
* marks the source's active call; other numbers are inactive results; i = inactive; ? = inconclusive; . = no result shown. In the library only some 2.8% were active in any assay of this set; here they are far more common.

SMILES	KDM5B inh	IP6K1 inhibitor
Cc1ccc2c(C(=O)N3CCN(C4CCCCC4)CC3)cc(NC(=O)C3CCC3)cc2n1	25.1µM*	6.9
CCN1C(=O)C(=O)N(Cc2coc(-c3ccc(C)cc3)n2)C1=O	i	.
CC(C)C(NC(N)=O)C(=O)O (stereo not drawn)	i	.
CCCc1noc(-c2ccn3c(CNC(=O)c4ccc(C)cc4)nnc3c2)n1	?	23.9
Cc1cc(C)c2c(n1)SCCN2C(=O)CCC(=O)NCc1cccc(Br)c1	i	.
COc1ccc2c(c1)CCN=C2C[C@H]1CN(S(C)(=O)=O)CC[C@H]1CC(=O)O	?	4.4
Cn1ccc2c(C(=O)NCc3cccnc3)nc(-c3ccccc3C(F)(F)F)cc21	35.5µM*	3.4
CCn1c(CSc2nnc(C3CC3)o2)nc2cc(S(=O)(=O)N(C)C)ccc21	i	.
CN(C)C(=O)c1cc2c(s1)CCC(C(=O)N1CCN(c3ccccc3)CC1)C2 (stereo not drawn)	i	38.1
O=C(O)c1nccnc1C(=O)Nc1ccc(Cl)cc1Cl	i	.
COCc1cc(CNc2nccc(-c3ccccn3)n2)[nH]n1	?	-20.0
Cn1cnc(S(=O)(=O)N2CCCC(Cc3noc(-c4cccnc4)n3)C2)c1 (stereo not drawn)	i	-7.8
COCCOCc1nc(C2CCCN2S(=O)(=O)Cc2ccccc2F)no1 (stereo not drawn)	i	-8.3
O=C(Nc1cccc(-n2cccn2)c1)C1CCCN(Cc2cccc(F)c2F)C1 (stereo not drawn)	i	0.1
CN1CCN(C)c2cc(-c3ccc(N4CCOCC4)cc3)ncc2C1	39.8µM*	42.3
CN(C)C[C@@H]1CN(S(C)(=O)=O)C[C@H]1NC(=O)c1cc2ccccc2[nH]1	31.6µM*	27.0
Cc1ccc(CN2CC[C@@H]3[C@H]2C(=O)NC[C@H](CCC(=O)N2CCCC2)N3C)cc1	?	-2.9
COCCn1ccc2c(C3=CCOCC3)nc(-c3cccc(NC(C)=O)c3)cc21	35.5µM*	-12.5
CSCC(=O)N[C@H]1CCN2C(=O)c3cc(-c4ccc(SC)cc4)ccc3NC(=O)[C@H]12	?	19.6
CN(C)C[C@@H]1CN(c2ncccn2)C[C@H]1NS(=O)(=O)c1ccc(Cl)cc1	28.2µM*	18.2
c1csc(-c2nc3ccccn3c2Nc2ccc3c(c2)OCCO3)c1	?	42.8
COc1ccccc1-c1nc2nccc(-c3cc(OC)c(OC)c(OC)c3)n2n1	25.1µM*	7.4
Cc1c[nH]c(C=O)c1C	i	.
COc1ccc(OC)c([S+](=O)([O-])c2nnn3c2nc(NCCCOC(C)C)c2ccccc23)c1	89.1µM*	-0.6
CNC(=O)c1cc(-c2cccnc2)cc2c1OCCN2Cc1cccnc1	i	-24.9
O=C(Nc1c(NCC2CCCCC2)c2ccccc2oc1=O)c1cccs1	i	.
CC(=O)OC[C@H]1O[C@H](O[C@]2(CO)O[C@H](CO)[C@@H](OC(=O)/C=C/c3ccccc3)[C@@H]2O)[C@H](O)[C@@H](O)[C@@H]1O	.	-8.2
O=C(N[C@H]1CO[C@H]2[C@@H]1OC[C@@H]2Nc1nccc(-c2ccccc2)n1)N1CCOCC1	?	0.2
CC(C)NC(=O)c1nc(-c2ccc(Cl)cc2Cl)c2cnccn12	79.4µM*	-10.9
COc1cccc(C(=O)NCCn2ccn3nc(-c4ccc(C)c(C)c4)cc3c2=O)c1OC	35.5µM*	-12.2
